Bioassay records as filed in PubChem.
An excerpt weighted towards active compounds, which were near 1.8% of everything screened.
APP transl inh: APP translation inhibition; SH-SY5Y APP 5'UTR-luciferase reporter, luminescence; inhibition, % at 2 µM; actives 0.82% (n = 190,000); AID 1285;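 active = inhibition above a set limit, derived from the sample mean plus 3 SD, cut at about 45% in these data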
IEC-6 tox: kills IEC-6 intestinal cells in KLF5 counter-screen; IEC-6 cytotoxicity, luminescence viability; inhibition, % at 5 µM; actives 0.78% (n = 290,000);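 also: 0% = plate median of test compound wells and 100% = cytotoxic reference compound wells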
BaF3 tox: parental Ba/F3 viability inhibition as JAK2V617F counter-screen | actives 1.1% (n = 220,000) | CellTiter-Glo ATP luminescence | AID 1486 | inhibition, % at 5.6 µM;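 active = inhibition above a per-campaign cutoff, the mean inhibition of all tested compounds plus 3 SD, cut at about 27% in these data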;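 also: 0% = DMSO wells and 100% = JAK Inhibitor I control wells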
KLF5 inhibitor: inhibitors of KLF5 expression; DLD-1 KLF5 promoter-luciferase reporter, luminescence; inhibition, % at 5 µM; actives 0.23% (n = 290,000);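 active = inhibition above a per-plate limit of that plate's mean compound inhibition plus 3 SD, cut at about 60% in these data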;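 also: 0% = DMSO wells and 100% = LY294002 at 200 µM; higher means less KLF5 promoter-driven luciferase light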
Ba/F3 V617F tox: lowers viability of Ba/F3 cells expressing EpoR and JAK2V617F | ATP luminescence | inhibition, % at 5.6 µM | actives 1.1% (n = 220,000);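 active = inhibition above the campaign mean plus 3 SD over all tested compounds, cut at about 24% in these data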;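 also: cytokine-independent growth of Ba/F3 cells driven by EpoR plus mutant JAK2; 0% = DMSO-treated cells and 100% = JAK inhibitor I control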
IEC-6 tox confirm: confirmation of cytotoxic compounds in rat IEC-6 intestinal epithelial cells | shares compounds with IEC-6 tox | IEC-6 rat intestinal epithelial viability, luminescence | inhibition, % at 5 µM | actives 63% (n = 1,900) | AID 1907;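 also: 0% = vehicle and 100% = reference cytotoxic drug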
* = called active by the depositor; . = no result shown. Rule as the data show it, unless noted: active = inhibition above about 22%; inactive = the rest.

SMILES	APP transl inh	IEC-6 tox	BaF3 tox	KLF5 inhibitor	Ba/F3 V617F tox	IEC-6 tox confirm
Cc1cc(NC(=O)c2ccccc2Cl)c(C(C)C)cc1O	3	-12	6	-16	-5	.
CONC(=O)C1CCN(C(=O)OCc2ccccc2)CC1	-15	3	7	-82	7	.
COc1ccc(C(=O)N/N=C\c2ccc(OC)c(COc3ccccc3Br)c2)c(OC)c1	.	22*	.	-29	.	9
Cc1ccc(-c2nc3ccccc3[nH]2)s1	-114	6	14	-136	10	.
Cn1c(Cl)cnc1C1CC(=O)c2cc(Cl)ccc2O1 (stereo not drawn)	27	70*	50*	-10	55*	9
O=C(Cc1ccc(-n2cccc2)cc1)NCc1ccccc1Cl	5	29*	6	-24	-1	32*
Cc1ccc(S(=O)(=O)N=S(CCO)CCO)cc1	-22	10	5	0	3	.
COc1ccc(OC)c(NC(=O)CN(c2ccc(C)cc2)S(=O)(=O)c2c(C)noc2C)c1	-10	-1	0	10	-1	.
C=C(C)COc1ccc(-c2[nH]ncc2-c2ccc(OC)cc2)c(O)c1	.	-1	0	3	-6	.
CC1(C)CC(N2CCCC2)=CC(=[N+]2CCCCC2)C1	17	23*	67*	-12	82*	33*
NC(=O)c1ccc[n+](Cc2ccccc2)c1	-16	-4	4	-13	2	.
Cc1ccc(NC(=O)c2cc(S(=O)(=O)N3CCOCC3)cs2)cc1	.	97*	.	-9	.	4
Cc1ccc(/C=N/NC(=O)c2cc(-c3ccncc3)nc3ccccc23)o1	.	65*	.	60	.	45*
CNC(=O)COc1ccc(S(=O)(=O)Nc2ccc(C)cc2)cc1	.	-1	-2	-14	0	.
CCN(CC)c1ccc2cc(-c3nc4ccccc4n3C)c(=O)oc2c1	87*	84*	77*	50	69*	66*
CC(CNC(=O)C1CCCN(S(=O)(=O)N2CCOCC2)C1)c1ccccc1 (stereo not drawn)	.	1	.	-9	.	.
COc1cccc(Oc2cnc(N)nc2-c2ccc(OC)cc2O)c1	61*	45*	62*	35	68*	33*
Cc1ccc(C2=NS(=O)(=O)N(C)C(C(=O)NC3CCCCC3)=C2)cc1	.	-6	.	-33	.	.
COc1cc(CCC(=O)OCC(=O)Nc2ccc(F)c(F)c2)cc(OC)c1OC	.	-4	.	3	.	.
CC[n+]1c(C=C2C=C(C)OC(C)=C2)sc2ccccc21	9	25*	91*	30	100*	27*
CC(C)C(=O)N1CCN(c2ccccc2NC(=O)c2ccc([N+](=O)[O-])o2)CC1	.	26*	.	-8	.	23*
CN(C)CCn1c2ccccc2c2nc3ccc([N+](=O)[O-])cc3cc21	.	82*	71*	-1	87*	51*
Cc1ccc2sc(N(CCCN(C)C)C(=O)CCS(=O)(=O)c3ccccc3)nc2c1C	.	24*	.	5	.	5
CC(=O)Nc1nc(-c2ccc3c(c2)CCN3C(=O)C2CC2)c(C)s1	.	49*	.	-40	.	4
O=C(/C=C/c1ccccc1)Nc1cc(NC(=O)/C=C/c2ccccc2)cc(C(=O)O)c1	.	-4	.	-4	.	.
SMILES	APP transl inh	IEC-6 tox	BaF3 tox	KLF5 inhibitor	Ba/F3 V617F tox	IEC-6 tox confirm
Cc1cccc2cc3c(nc12)SC(=NCC1CCCO1)N(Cc1ccco1)C3 (stereo not drawn)	2	88*	9	9	9	4
Cc1cccc(Nc2nc(N3CCOCC3)nc(N3CCOCC3)n2)c1	.	64*	.	-35	.	37*
CC1(C)Cc2c(sc3ncnc(NNC(=S)NCc4ccccc4)c23)CO1	56*	76*	80*	61	73*	16
COc1ccc(Nc2ncnc3scc(-c4ccc(OC)cc4)c23)cc1	-4	24*	6	-11	1	20
O=C(CSc1nnc(CCCN2C(=O)c3cccc4cccc(c34)C2=O)n1-c1ccccc1)N1CCN(CCO)CC1	1	0	5	-20	3	.
Cc1cc(C)n(CCC(=O)N/N=C/c2ccc(Br)c([N+](=O)[O-])c2)n1	.	2	-1	-9	3	.
COc1ccc(Cc2nc(-c3ccc(NC(=O)c4cccnc4)cc3)no2)cc1	58*	31*	0	-28	10	90*
Fc1ccc(-c2csc(Nc3ccccn3)n2)cc1	.	32*	.	-278	.	10
Cc1ccc(S(=O)(=O)c2nc(-c3ccccc3Cl)oc2N(C)C)cc1	.	24*	.	6	.	16
Cc1ccc2[nH]c(C)c(/C=C/c3cc[n+](C)cc3)c2c1	.	-1	.	-10	.	.
COc1ccc(OC)c(/C=N/NC(=O)c2cc3c(OC)cccc3[nH]2)c1	.	9	2	-10	-1	.
CN(C)S(=O)(=O)c1ccc(Cl)c(NC(=O)CN2CCCC2)c1	.	-4	.	-35	.	.
O=C(Nc1cccc(NC(=O)c2ccccc2Cl)c1)c1ccc([N+](=O)[O-])o1	.	101*	.	10	.	49*
COC(=O)[C@H](Cc1c[nH]c2ccccc12)NC(=O)NCc1ccc(OC)c(OC)c1	.	0	.	-5	.	.
CC1C(=O)Nc2ccccc2N1C(=O)c1ccc(F)cc1 (stereo not drawn)	.	6	.	-11	.	.
Cc1cccc(NC(=O)CCc2nnc3ccc(NCc4ccco4)nn23)n1	.	-5	.	-14	.	.
CCOc1ccc(-c2c[n+]3c(n2-c2ccccc2)CCCCC3)cc1	-22	25*	70*	-45	89*	19
Cc1cc(/C=N/Nc2nc(N3CCOCC3)nc(N3CCOCC3)n2)c(C)n1-c1ccccc1	17	-3	6	-31	-3	.
Cc1cccc(CS(=O)(=O)c2ncc(Cl)c(C(=O)NCc3ccccc3)n2)c1	.	62*	.	7	.	29*
Cc1nc2c3cc(Cl)ccc3n(CCN3CCCCC3)c2s1	12	41*	36*	16	16	17
O=C(/C=C/c1ccco1)NCc1ccc(F)cc1	-7	-5	6	-43	2	.
COc1ccc(F)cc1Cn1nc(C(=O)O)c2ccccc2c1=O	.	36*	.	0	.	21
Cc1nnc(NC(=O)c2nc(S(=O)(=O)Cc3ccccc3)ncc2Cl)s1	.	34*	.	5	.	-4
CC1=C/C(=N\NC(=S)Nc2cccnc2)CC(C)(C)C1	-1	29*	7	-8	8	59*
Cc1nc2ccccc2cc1OCc1ccccc1	-5	1	8	11	0	.
NS(=O)(=O)c1ccc(NC(=O)COC(=O)c2ccc(Cl)cc2[N+](=O)[O-])cc1	.	-4	-5	-14	-5	.
Cc1c(C(=O)OC2CCCC2)[nH]c2c1C(=O)CC(c1ccco1)C2 (stereo not drawn)	94*	88*	81*	56	77*	57*
Cc1ccccc1C(=O)OCc1cnc(Cl)s1	2	-6	4	-9	1	.
COc1ccc(Cn2ccnc2SCC(=O)Nc2ccccc2OC)cc1	.	-4	.	-23	.	.
